Screening results: PubChem, several laboratories
Hits are enriched below; roughly 2% of the tested compounds scored in any of these assays.
Shn3 3UTR inh – reduces Shn3 3'UTR luciferase signal in osteoblasts; Clone20 osteoblast Shn3 3'UTR firefly luciferase, 24 h; inhibition, % at 12.5 µM; AID 588674; actives 0.52% (n = 360,000);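 active means mean inhibition of at least 75% with every replicate also reaching 75%; inconclusive means mean inhibition at least 75% but some replicate below; inactive means mean inhibition below 75%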
Beta apoptosis – beta cell apoptosis inhibition; INS-1E cytokine-induced death, ATP luminescence, 48 h; percent of positive-control rescue, neutral wells zero; AID 435005; actives 0.8% (n = 300,000); protection from apoptosis, % (concentration not given with the values);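 active means Every replicate reaches about 75%, or at least half do and their mean reaches it too, limit read from the data; inconclusive means At least half of replicates reach the limit but their mean does not; inactive means Under half of replicates reach the limit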;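 further: higher means more ATP so stronger rescue from cytokine killing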
Calb FLC – C. albicans growth modulation with fluconazole. growth inhibition, % (no concentration beside the values). actives 0.57% (n = 300,000). C. albicans CaCi-2 (fluconazole-resistant clinical isolate) + fluconazole, Alamar Blue growth, 48 h;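 active means growth inhibition above about 58% in most replicates, limit read from the data, passing the limit was not always enough; inconclusive means exactly half the replicates above a set limit; inactive means most replicates below a set limit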;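 further: all wells also contain fluconazole at 8 µg/ml as a sub-toxic cotreatment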
697 NFkB inh – inhibitors of the PMA/ionomycin-induced NF-kB reporter in 697 B cells | actives 0.33% (n = 330,000) | 697 B-cell NF-kB luciferase reporter, 16 h | inhibition, % at 4 µM | AID 435022; in the data active means inhibition above about 35%
Jurkat NFkB inh – lowers PMA/ionomycin-induced NF-kB signal in Jurkat cells | PMA/ionomycin-induced NF-kB luciferase reporter, luminescence | inhibition, % at 4 µM | actives 0.53% (n = 330,000); in the data active means inhibition above about 50%
Each line names hits and unclear results; the compound was inactive in the other large screens.

NNC(=O)c1cc(-c2cccs2)nc2ccccc12	Calb FLC 104.0
COc1ccccc1-c1cc(C(=O)NCCCN2CCOCC2)no1	none
CC(C)c1nnc(NC(=O)c2ccc3c(c2)OCO3)s1	none (no result: Beta apoptosis)
N#Cc1ccccc1NC(=O)COc1ccccc1C(=O)Nc1ccccc1	none (no result: Calb FLC)
Cc1ccc(C(C)C)cc1NC(=O)Nc1ccc([N+](=O)[O-])cc1	Shn3 3UTR inh 86.9, Beta apoptosis 120.9
O=C(c1ccc(C(=O)N2CCN(c3ccccc3F)CC2)nc1)N1CCN(c2ccccc2F)CC1	Calb FLC 95.1 (no result: Beta apoptosis)
Cc1ccccc1Oc1cc(NC(=O)CCCn2nc(C)c([N+](=O)[O-])c2C)cc([N+](=O)[O-])c1	Beta apoptosis 105
N=C1/C(=C\c2ccc(SCc3ccccc3)o2)C(=O)N=C2SC=NN12	Calb FLC 77.8
c1ccc(Nc2nc(NCc3ccco3)c3ccccc3n2)cc1	Beta apoptosis 81
CN1\C(=C/C=C/C=C/C=[N+](C)C)C(C)(C)c2ccccc21	Shn3 3UTR inh 89.4 (no result: Beta apoptosis, 697 NFkB inh, Jurkat NFkB inh)
Cc1conc1NC(c1cccs1)c1ccc2cccnc2c1O (configuration not stated)	Beta apoptosis 106, Calb FLC 87 (no result: Shn3 3UTR inh)
CCCCCCOC(=O)C[N+](C)(C)CCOC1CC2CCC1(C)C2(C)C (configuration not stated)	Beta apoptosis 123, Calb FLC 103
CC(C)c1ccc(NC(=O)CCS(=O)(=O)c2cccc3nonc23)cc1	none
Nc1nc2ccccc2n1/N=C/c1ccc([N+](=O)[O-])s1	Beta apoptosis 108, Calb FLC inconclusive
COc1ccc(-n2nnnc2C(CCc2ccccc2)N2CCN(C/C=C/c3ccccc3)CC2)cc1 (configuration not stated)	none (no result: Beta apoptosis, Calb FLC, 697 NFkB inh, Jurkat NFkB inh)
COc1ccc(C(=O)NC(=S)NNC(=O)c2cnccn2)cc1	Beta apoptosis 77, Calb FLC 118
COc1ccccc1C(=O)Nc1nc2ccc(S(C)(=O)=O)cc2s1	none
Oc1ccccc1/C=N/Nc1nccnc1Cl	Shn3 3UTR inh inconclusive, Beta apoptosis 94, Calb FLC 97
CCOC(=O)C1(C)CCN1C(=O)c1ccc(F)c(Cl)c1 (configuration not stated)	none (no result: Beta apoptosis, Calb FLC, 697 NFkB inh, Jurkat NFkB inh)
C=C1C(=O)C2=CC1CCC(=O)C1(C)CCC(OC(C)=O)C(C)(C)C1CC2O (configuration not stated)	Shn3 3UTR inh 83.6 (no result: Beta apoptosis, Calb FLC, 697 NFkB inh, Jurkat NFkB inh)
COc1cccc(CNc2nc(NCC3CC3)nc3ccsc23)c1OC	Shn3 3UTR inh 81.7 (no result: Beta apoptosis, Calb FLC, 697 NFkB inh, Jurkat NFkB inh)
CCOC(=O)c1ccc(NC(=O)c2nc(SC)ncc2Cl)cc1	none
COc1cccc(Nc2nc(NCC3CCCO3)c3ccccc3n2)c1 (configuration not stated)	Shn3 3UTR inh 88
CN1CCN(C(c2ccc(Br)cc2)c2cc(Cl)c3cccnc3c2O)CC1 (configuration not stated)	Shn3 3UTR inh inconclusive, Calb FLC 90
O=[N+]([O-])c1ccc(O)c(/C=N/Nc2ncnc3c2cnn3-c2ccccc2)c1	Shn3 3UTR inh 92
COc1ccc(NC(=O)CCOc2cc(C)ccc2C)cc1S(=O)(=O)N1CCCCC1	Shn3 3UTR inh 92.6 (no result: Calb FLC)
CCCCCOc1ccc(Br)cc1CSC(=N)N	Shn3 3UTR inh 88.7 (no result: Beta apoptosis, 697 NFkB inh, Jurkat NFkB inh)
CCCc1nnc(NC(=O)c2nc(S(=O)(=O)Cc3cccc(C)c3)ncc2Cl)s1	Shn3 3UTR inh 93.2
CCCCC1CCC(C(=O)Nc2ccccc2N2CCOCC2)CC1 (configuration not stated)	none (no result: Beta apoptosis, Calb FLC)
CCOc1ccc(-c2nc(-c3cccnc3)no2)cc1	none
O=C(NCc1ccc(F)cc1)c1cc(C2CCCN(C(=O)C3CCCCC3)C2)on1 (configuration not stated)	none (no result: Beta apoptosis, Calb FLC, 697 NFkB inh, Jurkat NFkB inh)
COC(=O)Cn1ncc(N(C)Cc2ccccc2)c(Cl)c1=O	none
Cc1ccc(Cl)cc1NC(=O)Nc1c(C)n(C)n(-c2ccccc2)c1=O	none
COCCn1c(SCC(=O)Nc2cccc(F)c2)nc2c(c1=O)SCC2	none
COc1ccccc1N(CC(=O)N/N=C/c1c(O)ccc2ccccc12)S(C)(=O)=O	Beta apoptosis 87.0
C=CCc1cccc(/C=N/NC(=O)CCC(=O)Nc2ccc(F)cc2)c1O	Beta apoptosis 93
CCOc1ccc(NC(=O)NCCCn2c(C)nc3cc(C)c(C)cc32)cc1	none
CCOC(=O)c1c(NC(=O)COC(=O)CCNS(=O)(=O)c2ccccc2)sc(C(=O)NC)c1C	none (no result: Beta apoptosis, Calb FLC, 697 NFkB inh, Jurkat NFkB inh)
CN(CCc1ccccc1)C(=O)c1cccc(NC(=O)Cc2cccc(NC(=O)C3CCN(C(=O)c4ccccc4)CC3)c2)c1	none (no result: Beta apoptosis, Calb FLC, 697 NFkB inh, Jurkat NFkB inh)
C[C@H](CO)N1C[C@H](C)[C@@H](CN(C)C(=O)Nc2ccc(C(F)(F)F)cc2)Oc2c(NC(=O)Nc3ccc4c(c3)OCO4)cccc2C1=O	none (no result: Calb FLC)
Cc1cc(C)nc(NS(=O)(=O)c2ccc(NC(=O)COc3ccccc3)cc2)n1	Calb FLC 79
Cc1c(CCC(=O)NCC(=O)NCC(=O)O)c(=O)oc2cc3oc4c(c3cc12)CCCC4	none
Cc1c(C(=O)NCc2ccc([N+](=O)[O-])cc2)sc(=O)n1Cc1ccc(-c2ccccc2)cc1	none (no result: Beta apoptosis, Calb FLC, 697 NFkB inh, Jurkat NFkB inh)
COc1cccc(/C=N/Nc2nccnc2Cl)c1O	Shn3 3UTR inh 86, Calb FLC 106 (no result: Beta apoptosis)
Cc1ccccc1NC(=O)/C=C/c1ccc([N+](=O)[O-])s1	Shn3 3UTR inh 93.2, Beta apoptosis 120.4, Calb FLC inconclusive (no result: 697 NFkB inh, Jurkat NFkB inh)
COc1cc(C(=O)NCCC(=O)NCc2cccs2)cc(OC)c1OC	none (no result: Beta apoptosis, Calb FLC, 697 NFkB inh, Jurkat NFkB inh)
CCOc1cc(CNCCCN2CCOCC2)cc(Br)c1OCc1ccccc1Cl	Shn3 3UTR inh 85.6
COc1ccccc1-c1cc(C(F)(F)F)nc(S(=O)(=O)CCCC(=O)Nc2cc(C)on2)n1	Shn3 3UTR inh 97
COC(=O)C[C@](O)(CCCC(C)(C)O)C(=O)O[C@@H]1C(OC)=C[C@]23CCCN2CCc2cc4c(cc2[C@H]13)OCO4	Beta apoptosis 78 (no result: Shn3 3UTR inh, Calb FLC, 697 NFkB inh, Jurkat NFkB inh)
O=C(CSc1nc2c(c(=O)n1-c1ccc(Br)cc1)SCC2)NCc1ccco1	Shn3 3UTR inh 92
CC(=O)OC1CCC2C3CCC4OC(=O)CCC4C3CCC12C (configuration not stated)	none (no result: Beta apoptosis, Calb FLC, 697 NFkB inh, Jurkat NFkB inh)
COc1cccc(/C=N/NC(=O)c2c(-c3ccccc3)noc2C)c1OC	none
Cc1ccc(S(=O)(=O)CC(=O)N2CC(C)OC(C)C2)cc1 (configuration not stated)	none
Cn1c(SCC(=O)N2CCc3ccccc3C2)nnc1-c1cccs1	none
CCOC(=O)c1ccc(NC(=O)Cn2ncc(Cl)c(Cl)c2=O)cc1	Shn3 3UTR inh 98
O=C(NCCCN1CCOCC1)c1cc(-c2ccc(Cl)c(Cl)c2)on1	none
CCOc1ccc(S(=O)(=O)N(C(=O)c2ccco2)c2cc3sc(=O)oc3c3ccccc23)cc1	Beta apoptosis 98.9
Oc1ccc(C=NNc2ccccn2)c(O)c1	Shn3 3UTR inh 86 (no result: Beta apoptosis, Calb FLC, 697 NFkB inh, Jurkat NFkB inh)
CS(=O)(=O)c1ncc(Cl)c(C(=O)Nc2ccc(N3CCOCC3)cc2)n1	Shn3 3UTR inh 94
O=C(CCN1CCN(c2ccccc2)CC1)N/N=C/c1ccc(O)c(O)c1O	Calb FLC 113.8 (no result: Beta apoptosis, 697 NFkB inh, Jurkat NFkB inh)
O=C(c1ccco1)c1coc2c1cc(O)c1ccccc12	Beta apoptosis 100
Cc1ccc2c(c1)c1ccc3c(c1n2C)C(=O)C=CC3=O	Shn3 3UTR inh 94.7 (no result: Beta apoptosis, Calb FLC)
COc1ccc(CCn2c(=N)c(S(=O)(=O)c3ccc(C)cc3)cc3c(=O)n4ccccc4nc32)cc1	none
C=C1CC2(OC1=O)c1ccccc1CCc1ccccc12	Shn3 3UTR inh 100 (no result: Beta apoptosis, Calb FLC, 697 NFkB inh, Jurkat NFkB inh)
Cc1cc(C)nc(NS(=O)(=O)c2ccc(NC(=O)Cc3ccccc3)cc2)n1	none (no result: Beta apoptosis)
